Measurements as given in PubChem BioAssay.
Active and inactive are the calls of the source.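 Rule for the calls, unless noted: active = inhibition above 20% together with a positive visual image hit; inconclusive = visual image hit but inhibition not above 20%; inactive = no visual image hit.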

Key:
[1] = inhibitors of TNFa-induced NFkB p65 translocation, primary screen, imaging, HUVEC, MLSMR starter and 10KST1 sets (AID 438); conditions: HUVEC TNFa-induced p65 nuclear translocation; cell count: measured here: nuclei count (cytotoxicity indicator), at 2.08 µM; inhibition: at 2 µM, stronger effect = higher value, 0% TNFa-plus-vehicle, 100% no-TNFa wells;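 note: compound added about 3h40 before a 20 min TNFalpha stimulation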;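 for inhibition: signal is the nuclear over cytoplasmic p65 intensity ratio per well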
[2] = reduction of polyQ htt aggregates in cells – imaging, exon1htt(103Q)mCFP cells, high-content imaging, primary screen (AID 483;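 active = visual image review flags a hit and inhibition of aggregation exceeds 20%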;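 note: compound exposure lasted 3 days before fixation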;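 for nuclei count: percent of the per-plate median nuclei count of sample wells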); conditions: exon1htt(103Q)mCFP cell line, aggregate imaging, at 2 µM; inhibition of aggregation: stronger effect = higher value; nuclei count: measured here: cell count, toxicity
[3] = endothelial E-selectin expression blockers – imaging, HUVEC, immunofluorescence, MLSMR starter and 10KST1 sets, primary screen (AID 487;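 active = visually confirmed hit in the image check and inhibition above 20%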;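 for inhibition: signal is fraction of cell area covered by stained E-selectin grains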;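 for nuclei count: 100% = median nuclei count of all wells on the same plate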); conditions: HUVEC TNFalpha-induced E-selectin immunofluorescence imaging, at 2 µM; inhibition: stronger effect = higher value; nuclei count: measured here: cell number, toxicity
[4] = target: Voltage-gated potassium channel subunit beta-2 (Rattus norvegicus) (UniProt P62483); test: inhibitors of rat Kvbeta2 reductase activity – biochemical, NADPH fluorescence, primary screen (AID 622;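 active = fluorescence slope higher than the sample average by over 3 SD, cut at about -0.22 in these data, passing the limit was not always enough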;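 note: slope of raw intensity against log time taken from 70 to 1610 s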); conditions: recombinant KvBeta, 4-cyanobenzaldehyde reduction, at 10 µM, stronger effect = higher value
Sequence of Voltage-gated potassium channel subunit beta-2 (Rattus norvegicus) (P62483 whole entry, looked up): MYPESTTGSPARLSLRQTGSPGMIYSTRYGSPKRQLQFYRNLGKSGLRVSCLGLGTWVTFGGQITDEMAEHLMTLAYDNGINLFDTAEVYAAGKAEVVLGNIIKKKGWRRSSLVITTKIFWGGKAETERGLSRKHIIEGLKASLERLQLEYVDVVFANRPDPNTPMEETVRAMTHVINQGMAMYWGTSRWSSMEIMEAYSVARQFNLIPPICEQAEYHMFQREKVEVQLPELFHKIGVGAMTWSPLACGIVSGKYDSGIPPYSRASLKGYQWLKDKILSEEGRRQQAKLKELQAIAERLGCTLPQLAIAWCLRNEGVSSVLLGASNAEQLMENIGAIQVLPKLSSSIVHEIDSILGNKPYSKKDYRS

[5] = target: Voltage-gated potassium channel subunit beta-2 (Rattus norvegicus) (UniProt P62483); test: enhancers of rat Kvbeta2 NADPH turnover – biochemical, NADPH fluorescence, primary screen (AID 623;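 active = NADPH fluorescence slope more negative than the mean of all samples by about 3 SD, 99.7% confidence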;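 note: fluorescence intensity change per second fitted from 20 to 320 s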); conditions: Recombinant KvBeta, NADPH fluorescence decrease slope, 10 min; at 10 µM; stronger effect = lower value
[6] = target: Alpha-2C adrenergic receptor (Homo sapiens) (UniProt P18825); test: compounds altering alpha2C-coupled GIRK flux – cell-based, HEK293 alpha2C/GIRK1/2, thallium flux, primary screen (AID 624;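 active = fluorescence slope after compound addition differing from the mean of all screened samples at 99.7% confidence, in either direction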;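 note: slope of fluorescence ratio to pre-addition baseline per second over 15 to 24 s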); conditions: thallium flux BTC fluorescence, at 10 µM, actives lie on both sides
Sequence of Alpha-2C adrenergic receptor (Homo sapiens) (P18825 whole entry, looked up): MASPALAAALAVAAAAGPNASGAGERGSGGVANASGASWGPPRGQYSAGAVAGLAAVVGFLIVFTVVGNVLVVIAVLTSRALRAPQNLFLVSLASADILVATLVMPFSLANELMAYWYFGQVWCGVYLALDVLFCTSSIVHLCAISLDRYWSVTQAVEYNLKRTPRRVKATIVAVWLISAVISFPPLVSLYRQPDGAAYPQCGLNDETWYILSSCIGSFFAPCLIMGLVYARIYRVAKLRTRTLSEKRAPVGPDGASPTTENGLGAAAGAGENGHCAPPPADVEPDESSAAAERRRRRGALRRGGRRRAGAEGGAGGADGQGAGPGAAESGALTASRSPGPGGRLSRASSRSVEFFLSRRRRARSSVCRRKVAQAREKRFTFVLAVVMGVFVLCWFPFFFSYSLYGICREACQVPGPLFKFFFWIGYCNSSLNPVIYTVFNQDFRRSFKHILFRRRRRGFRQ

[7] = blockers of RIG-like receptor reporter activation – cell-based, Sendai virus stimulus, luciferase, 10K MLSCN set, TLR/RLR signaling modifier project, primary screen (AID 602276;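 active = inhibition at or above 50% at 10 µM; inactive = inhibition below 50%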;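 note: firefly luciferase from ISG56 promoter only with Renilla not read in this screen; 0% = Sendai virus plus DMSO and 100% = medium plus DMSO without virus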); conditions: HEK293 RL24 IRF3 luciferase reporter, at 10 µM, stronger effect = higher value
[8] = TLR3 IRF3 reporter activation blockers – cell-based, poly I:C stimulus, luciferase, 10K MLSCN set, primary screen (AID 602277;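 active = inhibition of the reporter signal at or above 50%; inactive = inhibition below 50%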); conditions: HEK293-TLR3 RL24 IRF3 luciferase reporter, at 10 µM, stronger effect = higher value

SMILES | cell count [1] | inhibition [1] | inhibition of aggregation [2] | nuclei count [2] [%] | inhibition [3] | nuclei count [3] [%] | fluorescence slope [4] | NADPH fluorescence slope [5] | slope [6] | inhibition [7] | inhibition [8]
Cn1c(=N)c(S(=O)(=O)c2ccccc2)cc2c(=O)n3ccccc3nc21 | 442 | -5.1% (inactive) | -1.9% (inactive) | 114 | -85.8% (inactive) | 235 | -0.517 (inactive) | -9.2e-06 (inactive) | 0.00488 (inactive) | -14.3% (inactive) | -10.5% (inactive)
COc1ccc2[nH]c(=O)c(CN(CCO)S(=O)(=O)c3ccc4c(c3)OCCO4)cc2c1 | 539 | -7.5% (inactive) | 7.9% (inactive) | 105 | 24.9% (inactive) | 98.9 | -0.555 (inactive) | -5.3e-05 (inactive) | 0.00253 (inactive) | 9.42% (inactive) | 11.8% (inactive)
CC1=C(C(=O)OC(C)C)C(C2CC=CCC2)NC(=O)N1 (stereo not drawn) | 306 | 2% (inactive) | 17.1% (inactive) | 93 | 35.9% (inactive) | 98.9 | -0.322 (inactive) | 1.4e-05 (inactive) | 0.0059 (inactive) | 0.205% (inactive) | 9.1% (inactive)
CC(C)OC(=O)CSc1nnc(-c2cccnc2)n1Cc1ccccc1 | 706 | -16.4% (inactive) | 8.1% (inactive) | 88.7 | 5.1% (inactive) | 98.8 | -0.356 (inactive) | -4.8e-05 (inactive) | 0.00509 (inactive) | 8.88% (inactive) | 10.9% (inactive)
N#Cc1cnn(Cc2ccc(Cl)cc2)c1N | 628 | 4.5% (inactive) | -3.8% (inactive) | 110 | -28.9% (inactive) | 91.4 | -0.466 (inactive) | -5.6e-05 (inactive) | 0.00625 (inactive) | 7.9% (inactive) | 25.7% (inactive)
CC(CCc1ccccc1)NC(=O)c1ccc(Br)o1 (stereo not drawn) | 570 | -7.8% (inactive) | 2.5% (inactive) | 83.4 | -78.2% (inactive) | 95.1 | -0.449 (inactive) | -3.4e-05 (inactive) | 0.00563 (inactive) | 7.34% (inactive) | 9.03% (inactive)
CCn1cc(SCC(=O)NCC2CCCO2)c2ccccc21 (stereo not drawn) | 692 | -20.6% (inactive) | 8.9% (inactive) | 112 | -8.7% (inactive) | 102 | -0.4 (inactive) | -4.5e-05 (inactive) | 0.00573 (inactive) | 3.88% (inactive) | 15.1% (inactive)
O=C(c1csc2ccccc12)N1CCCCCC1 | 359 | 5.6% (inactive) | 13.8% (inactive) | 100 | -16.8% (inactive) | 106 | -0.512 (inactive) | 8.9e-06 (inactive) | 0.0038 (inactive) | 7.71% (inactive) | 5.9% (inactive)
